High-throughput results deposited in PubChem by National Center for Advancing Translational Sciences (NCATS).
Rows were chosen to be rich in hits. Some 2.5% of all compounds tested hit in one or more screens of this group.
Cruzain noTriton – qHTS Assay for Promiscuous and Specific Inhibitors of Cruzain (without detergent) | Potency, µM, hits mostly inhibitors | 200,000 compounds, 2.3% hits | purified cruzain, Z-FR-AMC fluorescence, no detergent | Cruzipain (Trypanosoma cruzi), P25779; also: nearly all actives have a fitted effect of over 40% in size
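Purified cruzain at 1.5 nM, pre-incubated 15 min with compound at room temperature in 100 mM sodium acetate pH 5.5, 5 mM DTT, 0.00005% Triton X-100. Reaction started with 2 uM Z-FR-AMC; AMC fluorescence increase over 60 s gives rate.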
Cruzain inh Det – qHTS Assay for Promiscuous and Specific Inhibitors of Cruzain (with detergent); purified cruzain, Z-FR-AMC fluorescence, 0.01% Triton; 200,000 compounds, 0.43% hits; Potency, µM, actives largely listed as inhibitors; AID 1478, 2009; Cruzipain (Trypanosoma cruzi), P25779; also: nearly all actives have a fitted effect of over 40% in size
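Z-FR-AMC hydrolysis (2 uM substrate) by cruzain (1.5 nM) monitored kinetically at ex 360/em 450 nm after 15 min room-temperature compound exposure; 0.01% Triton X-100, pH 5.5, 5 mM DTT.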
Papain counter – qHTS Assay for Inhibitors of Papain: Counterscreen for Cruzain Assay | shares compounds with Cruzain inh Det | purified papain, Z-FR-AMC fluorescence cleavage | Potency, µM, hits mostly inhibitors | 410 compounds, 41% hits; also: nearly all actives have a fitted effect of over 35% in size
Target sequence (P00784 whole entry, looked up): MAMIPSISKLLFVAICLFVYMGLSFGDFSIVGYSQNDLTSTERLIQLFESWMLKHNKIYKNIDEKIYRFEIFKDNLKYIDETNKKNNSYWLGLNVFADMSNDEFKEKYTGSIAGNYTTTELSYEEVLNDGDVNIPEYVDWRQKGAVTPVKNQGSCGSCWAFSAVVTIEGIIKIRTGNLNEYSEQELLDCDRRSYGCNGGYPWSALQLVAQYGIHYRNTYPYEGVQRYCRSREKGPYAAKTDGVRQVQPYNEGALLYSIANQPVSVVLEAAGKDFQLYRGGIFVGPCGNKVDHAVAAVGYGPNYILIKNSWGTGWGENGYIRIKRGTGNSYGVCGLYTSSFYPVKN
Each line names hits and unclear results; the compound was inactive in the other large screens (follow-up assays come after a bar, where shown). Calls follow the shape of the dose curve; as a rule, active = well fitted curve in the direction sought with a large enough effect; inconclusive = small, poorly fitted or top-dose-only effect, or another doubt; inactive = no such curve, though single readings can be large; an effect the other way counts as inactive or inconclusive.

Cc1cccc(OCCCn2c(CCNC(=O)C3CCCCC3)nc3ccccc32)c1	Cruzain inh Det 2µM | Papain counter 15.8µM
O=C(Nc1ccccc1N1CCCC1)c1cc2ccccc2o1	none
C[C@@H](C(=O)Nc1ccc2ccccc2c1)[C@@H]1C[C@@]1(C)[C@@H](NC(=O)c1ccccc1)c1ccccc1	Cruzain noTriton inconclusive
CC(C)(C)c1ccc(-c2nc(SCC(=O)Nc3ccc(Cl)cc3)[nH]c(=O)c2C#N)cc1	Cruzain inh Det 16µM | Papain counter 10µM
CN1CCN(c2ncnc3ccc(-c4cccnc4)cc23)CC1	none
CC1CCN(c2oc(-c3cccc4ccccc34)nc2C#N)CC1	Cruzain noTriton inconclusive, Cruzain inh Det 31.6µM | Papain counter 39.8µM
Cc1ccc(N=Nc2c(O)ccc3cc(S(=O)(=O)O)ccc23)cc1	Cruzain noTriton inconclusive
O=C1/C(=C/c2ccco2)CCc2ccccc21	Cruzain noTriton 2µM, Cruzain inh Det 2.24µM | Papain counter 28.2µM
C=C(C)C(=O)OC1(C(F)(F)F)Oc2cc(C)ccc2NC1=O (stereo unspecified)	Cruzain noTriton 7.94µM, Cruzain inh Det 6.31µM | Papain counter 28.2µM
CC(C)(C)C(=O)O/N=C1/C(=O)N(c2ccccc2)c2ccccc21	Cruzain noTriton 20µM, Cruzain inh Det 1.6µM | Papain counter 25µM
COc1ccc(C(=O)NC(=S)N2CCCCC2)cc1[N+](=O)[O-]	none
COc1ccc(CN(Cc2ccco2)C(=O)COc2ccccc2OC)cc1	none
CC(=O)N1CCN(c2nc(-c3ccco3)c3c(c2C#N)CC(C)(C)SC3)CC1	Cruzain noTriton inconclusive
O=C(Cc1ccccc1)Nc1ccccc1Oc1ccccc1	none
Cc1ccccc1OCCCn1c(CCNC(=O)C2CCCCC2)nc2ccccc21	Cruzain inh Det 3.2µM | Papain counter inactive
C(/Oc1ccccc1)=C1\Nn2c(nnc2-c2cc(-c3ccccc3)n[nH]2)S1	none (no result: Cruzain noTriton, Cruzain inh Det) | Papain counter inactive
COc1ccccc1OCCCn1c(CCNC(=O)C2CCCCC2)nc2ccccc21	none (no result: Cruzain noTriton, Cruzain inh Det) | Papain counter 28µM
O=C(COC(=O)/C=C/c1ccccc1)Nc1cc(C(F)(F)F)ccc1N1CCOCC1	none
COc1ccc(-c2nc3cc(C(C)C)ccc3o2)cc1NC(=O)c1ccccc1[N+](=O)[O-]	none
CCCCC(CC)COC(=O)COc1ccc(Cl)cc1Cl (stereo unspecified)	none
Cc1ccccc1NC(=O)CSc1nnc(-c2ccco2)c(-c2ccco2)n1	Cruzain noTriton 3.16µM, Cruzain inh Det 25.1µM | Papain counter 14.1µM
CCc1ccc(N2C(=O)CSC23C(=O)N(Cc2cccc(F)c2)c2ccccc23)cc1 (stereo unspecified)	none
COc1ccc(CC(=O)Nc2ccc(-c3noc(-c4cc(OC)c(OC)c(OC)c4)n3)cc2)cc1	none
COc1ccc(C2/C=C\[C@H](O[Si](C)(C)C(C)(C)C)[C@H](C(C)C)CC(=O)N2Cc2ccccc2)cc1 (stereo partly specified)	none
O=C(NC1CCCc2ccccc21)c1ccc2c(c1)sc1nc(-c3ccccc3)cn12 (stereo unspecified)	Cruzain noTriton inconclusive
O=C(O)c1c(Sc2ccccc2)c2cc(Cl)ccc2n1Cc1ccc(Cl)cc1	Cruzain noTriton inconclusive, Cruzain inh Det 28µM | Papain counter 28µM
C(=C/c1ccccc1)/CN1CCN(C(c2ccccc2)c2ccccc2)CC1	none (no result: Cruzain inh Det)
O=c1oc2ccccc2cc1-c1csc(Cc2nc(-c3ccc(Br)cc3)cs2)n1	Cruzain noTriton 3.16µM | Papain counter inactive
CCC(C)c1ccccc1OCCn1c(CCNC(=O)C2CCCCC2)nc2ccccc21 (stereo unspecified)	none (no result: Cruzain noTriton, Cruzain inh Det) | Papain counter inactive
COc1cc(OC)c(C2N(c3ccc(Cl)cc3)C(=O)C3CCCN32)cc1OC (stereo unspecified)	none
CCOC(=O)c1c(NC(=O)CSc2nnc3ccccn23)sc2c1CCC2	none
N#CCSc1nc2scc(-c3cccs3)c2c(=O)n1CCc1ccccc1	Cruzain noTriton 15.8µM | Papain counter inactive
CO[C@@H]1[C@@H]2OP(=O)(O)OC[C@H]2O[C@H]1n1c(Sc2ccc(Cl)cc2)nc2c(N)ncnc21	none
Cc1cc(OCC(=O)Nc2ccc(N3CCCC3)cc2)cc(C)c1Cl	Cruzain noTriton 4µM, Cruzain inh Det inconclusive | Papain counter inactive
CCCCC[C@H](O)/C=C/[C@@H]1[C@@H](C/C=C\CCCC(=O)O)[C@H](O)C[C@H]1O	none
CCc1nnc(NC(=O)c2ccc(COc3ccccc3)o2)s1	Cruzain noTriton inconclusive
CC(SC1=NCCS1)C(=O)Nc1nnc(-c2ccc(Cl)cc2)s1 (stereo unspecified)	none
COc1ccccc1N1CCN(C(=O)CN(c2ccccc2OC)S(=O)(=O)c2ccccc2)CC1	Cruzain noTriton inconclusive | Papain counter inactive
O=C(CCS(=O)(=O)c1cc(Br)cc2c1N(C(=O)C1CC1)CC2)Nc1ccc(F)cc1	none
COc1ccc(S(=O)(=O)N(C)c2ccc(OCC(=O)Nc3cc(C)on3)cc2)cc1	none
CSc1ncc2c(n1)-c1ccccc1N(Cc1ccccc1C)S2(=O)=O	none
COc1cc(-c2nn3c(-c4cc(-c5ccccc5)n[nH]4)nnc3s2)cc(OC)c1OC	none (no result: Cruzain noTriton, Cruzain inh Det) | Papain counter inactive
Cc1cc(C(C)(C)C)cc(CNC2CCCCC2)c1O	none
CCOc1ccc(OCC)c(NC(=O)c2cc(-c3cccs3)nc3ccccc23)c1	none
